Tested on: AAK1
Settings: concentration: 1 μM, replicates: in singlicate; n = 1
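Also: KINOMEscan kinase panel screen.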

SMILES	%Inh
Cc1ccc(C(=O)N2CC[C@@H](O)C2)cc1-n1c(C)cc(OCc2ccc(F)cc2F)c(Br)c1=O	0%
c1ccc(Oc2ccc(Nc3ccnc4cc(-c5ccc(CNCCN6CCOCC6)o5)ccc34)cc2)nc1 [GW567145]	6%
CC(C)c1nc(-c2cccc(NS(=O)(=O)c3c(F)cccc3F)c2F)c(-c2ccnc(Nc3ccc(N4CCOCC4)nc3)n2)s1 [GSK2008607]	0%
c1ccc(-c2cnc3nccnn23)cc1 [AH20685]	0%
CCn1c(-c2nonc2N)nc2c(C#CC(C)(C)O)nc(OC[C@H](N)c3ccccc3)cc21 [GSK943949]	0%
CSc1cccc2c(-c3ccncn3)c(-c3ccc(F)cc3)nn12 [GW514786]	0%
FC(F)(F)c1ccc(/C=C/c2cncnc2Nc2ccc3[nH]c(Cc4ccccc4)nc3c2)cc1 [GW709199]	15%
C[C@@H](Oc1cc(-n2cnc3cc(-c4ccnc(NCCS(C)(=O)=O)c4)ccc32)sc1C(N)=O)c1ccccc1Cl [GSK907232]	73%
O=C(Nc1n[nH]c2cc(-c3ccoc3)ccc12)C1CC1 [SB-738481]	45%
CC(C)(C)c1ccc2nccc(Nc3cccc(O)c3)c2c1 [GW856795]	0%
Cl.Cl.NCC(NC(=O)c1cc(-c2ccccc2)c(-c2ccnc3[nH]ccc23)s1)c1ccccc1 (stereo not shown) [GSK1321561]	47%
CCc1ccc(-c2ccc3c(c2)-c2c(cnn2C)S(=O)(=O)N3C)cc1	0%
Cl.Cl.NCC(NCc1ccc(-c2ccnc3[nH]ccc23)s1)c1ccccc1 (stereo not shown) [GSK1321565]	67%
Cl.NC(=O)c1cccc(Nc2nccc(Nc3ccc(Oc4c(Cl)cccc4Cl)c(Cl)c3)n2)c1 [GW659009]	15%
Cc1ccc(C)c(NC(=O)NC2CCN(c3ccnc(Nc4ccc(F)cc4)n3)C2)c1 (stereo not shown) [GSK1379720]	6%
COC(=O)Nc1nc2cc(Oc3ccc(NC(=O)Nc4cc(C(F)(F)F)ccc4F)cn3)ccc2[nH]1.Cl.Cl [GW681170]	51%
Cn1cc(-c2[nH]c3cc(NC(=O)[C@H](N)C4CCCCC4)cc4c3c2C=NNC4=O)cn1	99.5%
CCn1c(-c2nonc2N)nc2c(C#CC(C)(C)O)ncc(OCCCCN)c21.O=C(O)C(F)(F)F.O=C(O)C(F)(F)F [GSK507274]	41%
NCCCC(NC(=O)c1cc(Br)c(-c2ccnc3[nH]ccc23)s1)c1ccccc1.O=C(O)C(F)(F)F.O=C(O)C(F)(F)F (stereo not shown) [GSK1287544]	55%

SMILES	%Inh
Cc1ccc(C(=O)Nc2ccc(Nc3ccnc4cc(-c5nccs5)ccc34)cc2O)cc1.Cl [GW494702]	4%
CN(C)S(=O)(=O)c1cc(-c2ccc3nccc(-c4cccc(S(N)(=O)=O)c4)c3c2)cnc1N [GSK1669921]	26%
COc1ccc(Nc2nccc(NCCNC(=O)c3cc4ccccc4s3)n2)cc1 [GSK1379896]	7%
Cc1ccc(F)c(C(=O)Nc2cccc(-c3nn4ccccc4c3-c3ccnc(Nc4cccc(F)c4)n3)c2)c1F [GSK361061]	16%
Nc1n[nH]c2cnc(-c3ccccc3)cc12 [SB-642124]	37%
Cc1cccc(NC(=O)Nc2ccc(Oc3ncnc4ccn(C)c34)cc2)c1	0%
COc1cc2c(cc1OCCN1CCNCC1)ncc1c3ccc(C#N)cc3[nH]c21	96.2%
Fc1ccc(-c2ncn(C3CCNCC3)c2-c2ccnc(Oc3ccc(-c4ccccc4)cc3)n2)cc1 [SB-245391]	14%
CC(=O)Nc1nc2cnc(Nc3cc(NC(=O)c4cccc(C5(C#N)CC5)c4Cl)ccc3C)nc2s1	23%
O=C(O)C(F)(F)F.O=C(O)C(F)(F)F.O=c1[nH]ccc2nc(N[C@@H]3CCCNC3)nc(Nc3ccc(S(=O)(=O)N4CCOCC4)cc3)c12 [GSK2177277]	91.6%
Oc1cc(Nc2ccnc3cc(I)ccc23)ccc1F [GW552771]	10%
COc1cccc(C(=O)Nc2cccc(Oc3ccc4nc(NC(=O)C5CC5)cn4n3)c2)c1	27%
O=C(Nc1cccc(Oc2ccc3nc(NC(=O)C4CC4)cn3n2)c1)c1ccccc1C(F)(F)F	45%
Clc1ccc(-c2nn3ncccc3c2-c2ccnc(Nc3ccc4c(c3)OCCO4)n2)cc1 [GW829116]	0%
O=C(Nc1cccc(-c2nn3ccccc3c2-c2ccnc(Nc3cccc(F)c3)n2)c1)c1c(F)ccc(F)c1Cl [GSK357952]	0%
COC(=O)Nc1nc2ccc(Oc3ccc(NC(=O)Nc4cc(C(F)(F)F)ccc4F)cc3)cc2n1C.Cl [GW692089]	0%
O=C(Nc1cccc(-c2nn3ncccc3c2-c2ccnc(Nc3ccccc3)n2)c1)c1c(F)cccc1F [GSK198271]	17%
CN1CCN(CCCNc2nccc(-c3c(-c4ccc(F)cc4)nn4cc(C(F)(F)F)ccc34)n2)CC1 [GW621581]	1%

Reference: publication PMC5540273 (PLoS ONE, 2017)
